Assay outcomes from PubChem.
AMA1 RON2 block – qHTS for Inhibitors of AMA1-RON; Towards Development of Antimalarial Drug Lead: Primary Screen. Plasmodium falciparum AMA1 (3D7) - RON2 peptide interaction. AlphaScreen AMA1-biotinylated RON2 peptide binding. Potency, µM (titrated, usually from 58.2 µM), inactives show at the top dose activity change, negative = inhibition, most hits filed as inhibitors. actives 0.2% (n = 360,000);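 note: potency is the fitted concentration of half-maximal effect; 0% = vehicle wells and -100% = peptide control; nearly all actives have a fitted effect of over 45% in size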
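AMA1 (3D7) with his tag at 25 nM final met compounds first, then biotinylated RON2 peptide at 25 nM; detection used donor plus acceptor beads, 10 µg/mL apiece, read by AlphaScreen after 30 min at room temperature.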
Pf growth 96h – Primary qHTS for delayed death inhibitors of the malarial parasite plastid, 96 hour incubation. actives 6.9% (n = 320,000). P. falciparum luciferase reporter growth, 96 h. Potency, µM (highest dose often 28.7 µM), for the others: at the highest dose activity change, negative = inhibition, most hits filed as inhibitors; note: potency is the fitted concentration of half-maximal effect; % is set by controls: 0 for no effect and ±100 for the full control effect
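P. falciparum expressing integrated firefly luciferase, in erythrocytes at 2% hematocrit, 0.05% parasitemia, incubated with compounds 96 h at 37 C, 5% CO2. Growth inhibition read as loss of luminescence; two-generation exposure targets delayed-death apicoplast inhibitors.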
HCV inhibitor – qHTS Assay for Inhibitors of Hepatitis C Virus (HCV). Huh7.5.1 HCVcc-Cre infection, luciferase reporter, 44 h. Potency, µM (doses to about 41.8 µM), for inactives: top-dose activity change, negative = inhibition, usual class: inhibitors. actives 3.4% (n = 340,000); note: potency is the fitted concentration of half-maximal effect; % is set by controls: 0 for no effect and ±100 for the full control effect
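Infectious HCV cell culture screen: compound-treated cells (1,000/well, pre-plated 4 h) are infected with HCVcc-Cre at roughly 0.5 moi and grown 44 h. Infection is quantified by luciferase signal after 15 min substrate incubation at room temperature.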
CHX counter – Cycloheximide Counterscreen for Small Molecule Inhibitors of Shiga Toxin | cell reporter, cycloheximide protein synthesis inhibition counterscreen | max response, % | actives 12% (n = 300,000); in the data active = max response mostly above about 13%, no sharp cut-off; inactive = mostly below about 14%; note: read at 38.3 µM for the half of the compounds with a filed dose; 0% is about no effect
Shiga inhibitor – A qHTS for Small Molecule Inhibitors of Shiga Toxin; Vero cells, Shiga toxin protein synthesis inhibition reporter; inhibition, % at 38.7 µM; actives 9.2% (n = 290,000); in the data active = inhibition mostly above about 28%, no sharp cut-off; inactive = mostly below about 43%; note: 0% is about no effect
Pf growth 48h – Primary qHTS for delayed death inhibitors of the malarial parasite plastid, 48 hour incubation; Potency, µM (highest dose often 28.7 µM), inactives show at the top dose activity change, negative = inhibition, hits mostly inhibitors; AID 504832, 2011; actives 5.9% (n = 310,000); P. falciparum luciferase growth in erythrocytes, 48 h; note: potency is the fitted concentration of half-maximal effect; % is set by controls: 0 for no effect and ±100 for the full control effect
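Growth was read as firefly luciferase luminescence after a 48 h, 37 C, 5% CO2 exposure of compounds to reporter-bearing P. falciparum cultures (0.1% parasitemia, 2% hematocrit final) in Albumax-supplemented RPMI 1640.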
HCV confirm – qHTS Assay for Inhibitors of Hepatitis C Virus (HCV): Confirmation Assay for Cherry-picked Compounds; HCVcc-Cre infectious virus cell assay, luciferase, inhibition; shares compounds with HCV inhibitor; actives 78% (n = 640); Potency, µM (top dose mostly 41.8 µM), for inactives: at the top dose activity, negative = inhibition, most hits filed as inhibitors; note: potency is the fitted concentration of half-maximal effect; nearly all actives have a fitted effect of over 80% in size
HCV cytotox – qHTS Assay for Inhibitors of Hepatitis C Virus (HCV): Cytotoxicity Counterscreen for Cherry-picked Compounds; Potency, µM (doses to about 41.8 µM), inactives show top-dose activity change, negative = cytotoxicity, actives largely listed as inhibitors; shares compounds with HCV inhibitor; HCV host cell line cytotoxicity counterscreen; actives 22% (n = 640);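 note: potency is the fitted concentration of half-maximal effect; 44 h compound exposure; % is set by controls: 0 for no effect and ±100 for the full control effect; nearly all actives have a fitted effect of over 55% in size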
The depositor's hits bear a star; i = inactive; ? = inconclusive; nt = not tested or not shown; [ ] = remark or other dose. Only some compounds are listed: those with a hit (about 21% of all), similar ones and a draw of the others. Unless noted, calls come from the whole dose curve; as a rule, active = well fitted curve in the direction sought with a large enough effect; inconclusive = small, poorly fitted or top-dose-only effect, or another doubt; inactive = no such curve, though single readings can be large; an effect the other way counts as inactive or inconclusive.

SMILES	AMA1 RON2 block	Pf growth 96h	HCV inhibitor	CHX counter	Shiga inhibitor	Pf growth 48h	HCV confirm	HCV cytotox
O=C(Nc1cc(C(F)(F)F)ccc1N1CCCC1)C1CCCO1 (stereo not drawn)	49.5%	-20.1%	-18.9%	nt	nt	-8.9%	nt	nt
COc1ccccc1N1CCN(/N=C/c2c(C)nn(-c3ccccc3)c2C)CC1	?	?	-0.4%	3.0	7.9	?	nt	nt
CC(=O)N1CCN(Cc2nc3cc(NC(=O)c4ccc(Cl)cc4)ccc3n2C)CC1	7.2%	-23.5%	3.55µM*	9.6	-5.2	nt	14.1µM*	22.3µM*
O=C(NCc1ccc(F)cc1)c1cc(C2CCCN(S(=O)(=O)c3ccccc3)C2)on1 (stereo not drawn)	6.0%	nt	nt	nt	nt	nt	nt	nt
O=C(CSCc1ccccc1)Nc1cccc(C(=O)Nc2ccc(C(=O)O)cc2)c1	0.0%	3.3%	3.7%	0.2	-7.0	-2.4%	nt	nt
O=C(NCc1ccccc1)C(C1CC1)n1c(=O)c(-c2cc3ccccc3[nH]2)nc2ccccc21 (stereo not drawn)	78.1%	nt	nt	nt	nt	nt	nt	nt
CN(C)c1ccc(/C=C2\Oc3ccc(C#Cc4cccc(N)c4)cc3C2=O)cc1	24.0%	nt	?	nt	nt	nt	8.87µM*	38.6%
CCN(CC)CCn1c(NCc2cc(OC)ccc2OC)nc2ccccc21	-2.2%	?	-18.5%	8.6	11.1	?	nt	nt
Cc1cccc(Cn2c(O)c(N=NC(=S)Nc3ccccc3F)c3ccccc32)c1	17.2%	-0.1%	3.98µM*	-3.3	-3.4	?	7.91µM*	?
CCc1cc(C(=O)N2CCCC(CO)(Cc3ccc(F)cc3)C2)n(C)n1 (stereo not drawn)	-1.9%	?	7.3%	2.5	2.4	-22.3%	nt	nt
COc1cccc(-c2ccc(NC(=O)C3CCCN(Cc4cnc(C)n4C)C3)cc2)c1 (stereo not drawn)	7.5%	-8.3%	?	3.2	-3.6	?	nt	nt
Nc1nc(CCl)nc(N(c2ccccc2)c2ccccc2)n1	15.0%	2.08µM*	0.562µM*	11.8	12.3	5.22µM*	0.995µM*	-94.5%
CCOC(=O)C1(CCc2ccccc2)CCN(Cc2csc(C(C)=O)c2)CC1	-22.6%	?	6.31µM*	-3.5	18.9	?	14.1µM*	?
N#C/C(=C\Nc1ccc2cn[nH]c2c1)c1nc(-c2ccccc2)cs1	-5.2%	?	0.891µM*	-1.7	-20.4	?	3.15µM*	-54.2%
CN1CCN(/N=C/c2ccc(-c3ccc([N+](=O)[O-])cc3Cl)o2)CC1	?	2.6%	8.91µM*	-1.0	17.1	?	?	13.4%
O=C(CN1CCN(C(=O)C2CC2)CC1)Nc1ccc(Cl)cc1F	8.2%	0.1%	0.4%	nt	nt	?	nt	nt
COc1ccc(CCC(C)NC(=O)Cc2ccc(OC)c(OC)c2)c(OC)c1 (stereo not drawn)	-2.2%	0.1%	7.08µM*	4.4	6.3	-20.6%	11.2µM*	?
CCc1ccccc1NC(=O)CNC(=O)CNC(=O)Cc1ccccc1	-10.2%	18.5%	17.4%	nt	nt	26.3%	nt	nt
COc1ccc(C(=O)NC2CCCc3c2cnn3-c2ccccc2F)cc1OC (stereo not drawn)	?	?	4.47µM*	-3.1	1.4	2.0%	7.05µM*	?
CCOC(=O)c1c(C)nc2c3ccccc3ccn12	-5.3%	20.8%	7.08µM*	32.0*	36.8*	256.8%	-23.3%	26.2%
O=C(c1cc(COc2ccc3ncccc3c2)on1)N1CCC[C@H]1CO	3.8%	?	?	33.8*	56.3*	-6.2%	7.91µM*	14.1µM*
CCC1=C(OC(=O)N(CC)CC)N2C(=O)OC(=NCC(=O)OC)[C@]2(Cc2ccccc2)[C@H]2C1=CC[C@H]1C(=O)N(C)C(=O)[C@H]12	15.2%	?	1.9%	0.8	-9.2	?	nt	nt
CCOc1ccc(S(=O)(=O)NCc2ccncc2)cc1	12.4%	-11.9%	?	-2.7	-10.2	nt	0.281µM*	0.25µM*
CC1CCCN(S(=O)(=O)c2ccc(NC(=O)C3CCN(C(=O)c4ccco4)CC3)cc2)C1 (stereo not drawn)	-5.6%	?	-28.9%	-5.7	16.8	-21.3%	nt	nt
CCc1nnc(SCC(=O)Nc2ccc(N3CCOCC3)cc2)n1C	-11.8%	?	15.6%	-2.6	-3.3	24.2%	nt	nt
SMILES	AMA1 RON2 block	Pf growth 96h	HCV inhibitor	CHX counter	Shiga inhibitor	Pf growth 48h	HCV confirm	HCV cytotox
Cc1ccc2nc(-c3ccco3)c(CC(C)(C)C)n2c1	-12.7%	nt	nt	nt	nt	nt	nt	nt
COCC(C)n1c(SCC(=O)N2CCc3ccccc3C2)nc2ccccc2c1=O (stereo not drawn)	-16.1%	7.38µM*	?	-0.9	-12.0	?	19.9µM*	-2.7%
O=C(CSc1nnc(-c2ccccc2F)o1)NC1CCCCC1	-14.8%	?	-9.8%	1.2	26.0	8.8%	nt	nt
COc1ccc([N+](=O)[O-])cc1NC(=O)c1ccco1	9.5%	27.7%	?	-4.7	14.9	55.5%	?	17.7%
CN(Cc1ccccc1)C(=O)COC(=O)CCN1C(=O)C2CC=CCC2C1=O (stereo not drawn)	-3.6%	-3.5%	-20.3%	nt	nt	-9.9%	nt	nt
C[C@]12CC[C@@H]3c4ccc(O)c(O)c4CC[C@H]3[C@@H]1CC[C@@H]2O	?	nt	2.82µM*	8.1	36.4	nt	19.9µM*	1.3%
CC(=O)Nc1ccc(S(=O)(=O)N(CC(=O)NCC2CCCO2)Cc2ccccc2Cl)cc1 (stereo not drawn)	8.3%	nt	nt	nt	nt	nt	nt	nt
O=C1C2=C(C(=O)c3ccccc31)C1O[C@](CCCCN3C(=O)c4ccccc4C3=O)(Cc3c1ccc1ccccc31)O2	nt	-17.1%[5.75 µM]	nt	-0.8	i	?	nt	nt
COc1ccc(C(=O)c2ccc(N(C)C)cc2)c2ccccc12	-24.4%	9.2%	?	1.2	-3.6	-19.9%	-22.4%	-18.8%
Cc1ccc2c(c1)-c1cc(C)ccc1C2=O	3.6%	nt	?	nt	nt	nt	22.3µM*	10.0%
Cc1cccc(CS(=O)(=O)c2ncc(Cl)c(C(=O)Nc3c(C)cccc3C)n2)c1	3.8%	36.9%	6.31µM*	22.0*	19.7	-14.8%	9.95µM*	28µM*
Cc1ncoc1C(=O)N1CCCC(N2CCN(c3ccccc3F)CC2)C1 (stereo not drawn)	4.1%	?	8.1%	-0.8	2.4	?	nt	nt
C=CCN1C(=O)c2ccc(C(=O)OCC(=O)N3CCN(c4ccccc4)CC3)cc2C1=O	0.0%	27.0%	14.6%	nt	nt	9.0%	nt	nt
COc1ccc2c(C)cc(SCc3c(C)noc3C)nc2c1	34.5%	3.8%	6.31µM*	-1.7	-9.5	-11.6%	22.3µM*	-31.1%
Cc1cccc(C(=O)N=c2c(C#N)cc3c(=O)n4cccc(C)c4nc3n2Cc2ccco2)c1	?	13.1µM*	5.62µM*	3.6	-14.0	nt	3.96µM*	0.4%
